hERG WT inh = qHTS for Inhibitors of KCHN2 3.1: Wildtype qHTS | Voltage-gated inwardly rectifying potassium channel KCNH2 (Homo sapiens), Q12809 | U2OS, BacMam KCNH2, thallium flux FluxOr; active compounds read low | activity change, % at 1.84 µM | 340,000 tested, 0.37% active | AID 720551, 2013;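 active = maximum activity change below -70%; inconclusive = maximum activity change between -70% and -50%; inactive = maximum activity change above -50%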; note: % is set by controls: 0 for no effect and ±100 for the full control effect
Target sequence (Q12809 whole entry, looked up): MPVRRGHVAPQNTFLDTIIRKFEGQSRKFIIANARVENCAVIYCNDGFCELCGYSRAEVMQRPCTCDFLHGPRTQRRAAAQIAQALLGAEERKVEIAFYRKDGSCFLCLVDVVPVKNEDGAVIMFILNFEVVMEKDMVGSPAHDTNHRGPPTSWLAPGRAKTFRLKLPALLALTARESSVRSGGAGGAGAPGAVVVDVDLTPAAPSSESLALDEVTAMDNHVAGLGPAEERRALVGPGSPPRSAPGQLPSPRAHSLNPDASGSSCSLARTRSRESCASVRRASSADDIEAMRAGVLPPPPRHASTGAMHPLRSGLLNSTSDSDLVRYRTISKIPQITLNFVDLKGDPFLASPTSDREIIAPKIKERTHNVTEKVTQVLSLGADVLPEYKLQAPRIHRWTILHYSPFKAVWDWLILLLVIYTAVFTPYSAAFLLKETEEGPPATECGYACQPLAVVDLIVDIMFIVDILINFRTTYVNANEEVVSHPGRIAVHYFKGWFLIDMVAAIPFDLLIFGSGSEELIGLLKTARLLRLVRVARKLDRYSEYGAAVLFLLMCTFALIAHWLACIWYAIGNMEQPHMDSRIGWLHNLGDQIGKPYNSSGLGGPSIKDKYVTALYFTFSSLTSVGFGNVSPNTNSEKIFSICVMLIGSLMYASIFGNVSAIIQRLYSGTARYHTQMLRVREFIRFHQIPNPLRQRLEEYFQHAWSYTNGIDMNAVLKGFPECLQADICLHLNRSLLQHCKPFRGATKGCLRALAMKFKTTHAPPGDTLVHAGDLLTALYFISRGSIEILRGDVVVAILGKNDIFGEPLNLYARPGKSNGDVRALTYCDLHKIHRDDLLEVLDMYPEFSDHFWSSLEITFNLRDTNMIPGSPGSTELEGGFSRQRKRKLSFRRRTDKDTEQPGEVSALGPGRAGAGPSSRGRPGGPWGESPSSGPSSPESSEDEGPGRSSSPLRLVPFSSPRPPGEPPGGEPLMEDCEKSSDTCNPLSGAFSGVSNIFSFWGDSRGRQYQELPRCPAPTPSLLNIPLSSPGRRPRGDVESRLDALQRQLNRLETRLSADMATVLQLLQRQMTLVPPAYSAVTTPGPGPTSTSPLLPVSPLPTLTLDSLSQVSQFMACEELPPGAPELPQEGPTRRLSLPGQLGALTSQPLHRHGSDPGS
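U2OS cells transduced with wild-type KCNH2 virus are loaded with FluxOr dye for 45 min, and thallium flux is measured in kinetic reads before and after stimulation buffer. Rate constants are normalized to DMSO controls.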
TRHR agonist = qHTS for Small Molecule Agonists and Allosteric Enhancers of Human TRH Receptor: Primary Screen for Agonists; 360,000 tested, 0.18% active; TRHR cells, calcium flux fluo-8, FDSS agonist mode; activation, % at 2 µM; AID 493084, 2011; in the data active = activation above about 30%; note: 0% is about no effect
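TRHR-expressing cells, plated overnight in medium with 10% serum, were loaded with fluo-8 calcium dye at room temperature. After a 10 s baseline, library compound was pin-added and calcium release was recorded kinetically (ex 480/em 530) as agonist response.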
TRHR PAM = qHTS for Small Molecule Agonists and Allosteric Enhancers of Human TRH Receptor: Primary Screen for Enhancers. Thyrotropin-releasing hormone receptor (Homo sapiens), P34981. TRHR cells, fluo-8 calcium fluorescence, EC20 TRH enhancement. enhancement, % at 2 µM. 360,000 tested, 0.66% active. AID 493056, 2011; in the data active = enhancement above about 30%; note: 0% is about no effect
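TRHR-expressing cells loaded with fluo-8 calcium dye were read kinetically (ex 480/em 530) during compound addition, then stimulated with an EC20 of TRH (10 nM final). Enhancement of the Gq-mediated intracellular calcium response was scored.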
TRPML1 inh = qHTS for Inhibitors of the Human Mucolipin Transient Receptor Potential 1 (TRPML1); Mucolipin-1 (Homo sapiens), Q9GZU1; TRPML1-inducible cells, Ca2+ dye fluorescence, FDSS; active compounds read low; inhibition of EC80 agonist-evoked calcium signal; activity change, negative = inhibition, % (test concentration not listed); 390,000 tested, 0.02% active; AID 624415, 2012; in the data active = activity change below about -50%; inconclusive = between about -30% and that limit;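 note: stimulus is agonist 54-4 at its EC80 concentration; % is set by controls: 0 for no effect and ±100 for the full control effect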
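Tet-induced TRPML1-DL cells loaded with Ca8 no-wash calcium dye were read kinetically on FDSS. Compound addition was followed by EC80 agonist 54-4 (4 uM final); inhibition was read over 110 s.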
TRPML1 ag = qHTS for Agonists of the Human Mucolipin Transient Receptor Potential 1 (TRPML1); 410,000 tested, 0.12% active; TRPML1-expressing cells, Ca2+ dye fluorescence, FDSS; activation, % (no concentration beside the values); AID 624414, 2012; Mucolipin-1 (Homo sapiens), Q9GZU1; in the data active = activation above about 50%; inconclusive = mostly about 30% to 49%; note: 0% is about no effect
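Agonist activity was taken from a 110 s kinetic Ca2+ dye read on the FDSS after pinning compounds onto TRPML1-DL cells. The cells were seeded at 1,500/well with Tet inducer, incubated about 16 h, then dye-loaded at room temperature.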
KCNH2 3.1 block = qHTS for Inhibitors of KCHN2 3.1: Mutant qHTS | Potassium voltage-gated channel subfamily H member 2, brain isoform KCNH2 3.1 (human) | U2OS KCNH2 3.1, thallium flux FluxOr; active compounds read low | activity change, % (tested at about 1.8 µM) | 340,000 tested, 0.95% active | AID 720553, 2013;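 active = maximum activity change below -70%; inconclusive = maximum activity change from -70% to -50%; inactive = maximum activity change above -50%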;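 note: thallium influx rate constant from kinetic fluorescence after stimulation buffer; % is set by controls: 0 for no effect and ±100 for the full control effect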
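Measured as rate of thallium-driven FluxOr signal in transduced U2OS cells carrying the 3.1 channel, read kinetically for 2 min upon stimulation; values are rate constants scaled to DMSO control wells.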
* hit, by the source's call; ! = not confirmed by another sample. Hits are enriched below; roughly 1.7% of the tested compounds scored in any of these assays.

For Cc1ccc(S(=O)(=O)c2cc3cc(C(=O)Nc4ccc(C)cc4C)ccc3oc2=O)cc1 the results were TRHR agonist -0.1, TRHR PAM 30.7*, TRPML1 inh -1.4 and TRPML1 ag 1.4.
Screening COc1ccc([C@@H]2Sc3cc(OC)ccc3N(CCN(C(C)C)C(C)C)C(=O)[C@H]2OC(C)=O)cc1 returned hERG WT inh -90.2*, TRHR agonist 0.7, TRHR PAM 3.3, TRPML1 inh 0.0, TRPML1 ag -0.3 and KCNH2 3.1 block -100.1*.
Screening Cc1ccc2oc(=O)c3cc(C(=O)NCCCN4C(C)CCCC4C)sc3c2c1 (centres undefined) returned hERG WT inh -1.1, TRHR agonist -0.3, TRHR PAM 1.0, TRPML1 inh -8.2, TRPML1 ag -1.1 and KCNH2 3.1 block 10.7.
O=C(CCCn1cncn1)N1CCCC(Nc2ccc(F)cc2)C1 (centres undefined) was read as hERG WT inh -6.3, TRHR agonist 0.4, TRHR PAM -4.1, TRPML1 inh -12.6, TRPML1 ag 0.4 and KCNH2 3.1 block 1.7.
For COC(=O)c1ccc(NC(=S)NCCc2ccc(OC)cc2)cc1 the results were hERG WT inh -5.8, TRHR agonist 0.6, TRHR PAM 1.4, TRPML1 inh -5.3, TRPML1 ag 1.3 and KCNH2 3.1 block -2.4.
`Cc1ccc(-c2cc(C(=O)N3CCN(c4ncccn4)CC3)c3ccccc3n2)cc1` gave hERG WT inh -7.3, TRHR agonist 0.3, TRHR PAM -16.4, TRPML1 inh 18.6, TRPML1 ag 1.6 and KCNH2 3.1 block -71.0*.
For CC(C)C[C@@H](CN1CCCC1CN1C(=S)NC[C@@H]1Cc1ccc(O)cc1)N1C[C@H](Cc2ccccc2)N(CCc2ccccc2)C1=S (some centres undefined) the results were hERG WT inh -70.8*, TRPML1 inh -5.8, TRPML1 ag -0.4 and KCNH2 3.1 block -49.5.
For COc1cc(C(=O)Nc2cccc(-c3nncn3C)c2)cc(OC)c1OC the results were hERG WT inh 4.1, TRHR agonist -0.2, TRHR PAM 33.9*, TRPML1 inh 4.5, TRPML1 ag -0.4 and KCNH2 3.1 block 0.8.
Screening O=[N+]([O-])c1ccc(NC(c2ccccc2)c2ccc3cccnc3c2O)cc1 (centres undefined) returned hERG WT inh -11.9, TRPML1 inh 9.0, TRPML1 ag 0.9 and KCNH2 3.1 block -70.8*.
Screening Cc1ccccc1NC(=O)CSc1n[nH]c(-c2ccccn2)n1 returned hERG WT inh -8.2, TRHR agonist -0.3, TRHR PAM 34.8*, TRPML1 inh -3.4, TRPML1 ag 2.0 and KCNH2 3.1 block 16.5.
Screening CC(C)N1CN=C(Nc2nc3ccccc3o2)NC1 returned hERG WT inh -1.9, TRHR agonist 0.4, TRHR PAM 31.0*, TRPML1 inh -2.6, TRPML1 ag -0.7 and KCNH2 3.1 block 3.0.
Screening COc1ccc(C(CC(=O)O)c2ccc3c(c2)OCO3)cc1 (centres undefined) returned hERG WT inh 7.9, TRHR agonist -0.1, TRHR PAM -1.3, TRPML1 inh 15.2, TRPML1 ag -0.5 and KCNH2 3.1 block 10.3.
`Cc1cccc(C(=O)OC(C)C(=O)Nc2ccc(S(=O)(=O)N3CCCC3)cc2)c1O` (centres undefined) gave hERG WT inh 6.0, TRHR agonist 1.5, TRHR PAM 7.9, TRPML1 inh 11.9, TRPML1 ag 1.8 and KCNH2 3.1 block -7.3.
COc1ccc(CNCCCn2cnc(C(=O)Nc3ccc(C)c(C)c3)n2)cc1 was read as hERG WT inh 3.7, TRPML1 inh -2.3, TRPML1 ag -0.7 and KCNH2 3.1 block -86.5*.
For COc1ccccc1-c1c(C)nn2c(N3CCCCCC3)cc(C)nc12 the results were hERG WT inh -249.7*, TRHR agonist -0.5, TRHR PAM -5.7, TRPML1 inh 43.2, TRPML1 ag -0.5 and KCNH2 3.1 block 10.9.
`COc1cccc(CN2CCN(Cc3cc(OC)c(OC)c(OC)c3)CC2)c1OC` gave hERG WT inh 11.0, TRHR agonist -0.5, TRHR PAM 7.0, TRPML1 inh 7.2, TRPML1 ag -0.2 and KCNH2 3.1 block 6.1.
`CCOC(=O)C(=O)NCC(c1cccs1)S(=O)(=O)c1ccc(F)cc1` (centres undefined) gave hERG WT inh -9.7, TRHR agonist 0.0, TRHR PAM 9.6, TRPML1 inh 22.0, TRPML1 ag 1.0 and KCNH2 3.1 block -137.5*.
`O=C(CC1SC(=Nc2ccc(OC(F)F)cc2)N(CCN2CCOCC2)C1=O)Nc1ccccc1` (centres undefined) gave hERG WT inh -20.5, TRHR agonist 2.4, TRHR PAM 2.2, TRPML1 inh 0.2, TRPML1 ag 1.1 and KCNH2 3.1 block -41.4.
CCCCn1c(N)c(N(CCOC)C(=O)c2ccc(N3CCCC3)c([N+](=O)[O-])c2)c(=O)[nH]c1=O was read as hERG WT inh -0.5, TRHR agonist 0.1, TRHR PAM -4.2, TRPML1 inh 9.3, TRPML1 ag -0.5 and KCNH2 3.1 block 3.5.
Screening CN(C)CCNC(=O)c1ccc(Cn2c(=O)c3cccn3c3cccnc32)cc1 returned TRHR agonist 1.0, TRHR PAM 6.4, TRPML1 inh -11.1 and TRPML1 ag 0.2.
Screening Cc1cc(C)cc(NC(=S)Nc2cccc3cnccc23)c1 returned hERG WT inh -227.5*, TRHR agonist -0.6, TRHR PAM -2.9, TRPML1 inh 0.4, TRPML1 ag -0.3 and KCNH2 3.1 block -1.8.
O=C(Nc1nnc([C@H]2C[C@H](O)[C@@H](CO)O2)s1)c1ccc(Oc2ccccc2)cc1 was read as TRPML1 ag -0.6.
Screening CC(=O)Nc1sc(N/N=C\c2ccc(O)cc2)nc1-c1cccs1 returned hERG WT inh -9.5, TRHR agonist -0.1, TRHR PAM -3.2, TRPML1 inh 18.1, TRPML1 ag 0.2 and KCNH2 3.1 block -6.5.
COc1ccccc1Cc1nc2ccccc2nc1SCC(=O)NCc1ccc(C)cc1 was read as TRHR agonist -0.6, TRHR PAM 1.7, TRPML1 inh -11.0 and TRPML1 ag 0.2.
